Experiment [1] can be described thus: Cellular Toxicity (caspase-3) SHSY5Y (AID 657). Also: potency is read from the fitted curve at half-maximal effect. The essentials: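 Luminescent caspase-3/7 readout (aminoluciferin release) in SH-SY5Y cells after 16 h compound exposure in complete medium. Activity scaled between DMSO basal and 10 uM staurosporine as 100%; concentration-response fitted to Hill equation for AC50.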
A short description of experiment [2]: Cellular Toxicity (caspase-3) BJ (AID 658). Also: potency is read from the fitted curve at half-maximal effect.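 As to caspase-3 activation: 0% = DMSO basal and 100% = 10 µM staurosporine.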 The settings on record: Potency: caspase-3 activation. The essentials: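 BJ human foreskin fibroblasts, 1000 cells/well, treated 16 hours at 37 °C in complete medium; caspase 3/7 activity by Caspase-Glo luminescence after 1 hr at room temperature. Normalized to DMSO and 10 uM staurosporine; AC50 from Hill fits.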
Experiment [3] in a line: Cellular Toxicity (caspase-3) MRC-5 (AID 659). Also: potency is read from the fitted curve at half-maximal effect.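 As to caspase-3 activation: 0% = DMSO basal and 100% = 10 µM staurosporine.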 The settings on record: Potency: caspase-3 activation. Put shortly: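 MRC-5 human normal lung fibroblasts, 1500 cells/well, treated 16 h at 37 °C in complete medium. Caspase 3/7 measured by Caspase-Glo luminescence after 1 h at room temperature. Normalized to DMSO and 10 uM staurosporine; AC50 from Hill fit.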
A short description of experiment [4]: Cellular Toxicity (caspase-3) Mesangial (AID 660).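 Also: combined caspase 3 and 7 activity read by Caspase-Glo luminescence.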 Also: potency is read from the fitted curve at half-maximal effect. To be noted: Potency: caspase-3 activation. Put shortly: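 Mesangial cells, 1000/well, 5 h settle at 37 °C; compound 16 h, 37 °C; Caspase-Glo 3/7 reagent 20 min RT; luminescence. Norm.: DMSO = 0%, tamoxifen 100 uM = 100%. AC50, Hill fit.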
The nature of experiment [5]: Cellular Toxicity (caspase-3) SK-N-SH (AID 661). Also: potency is read from the fitted curve at half-maximal effect.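 As to caspase-3 activation: 0% = DMSO basal and 100% = 10 µM staurosporine.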 Put shortly:
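Human neuroblastoma SK-N-SH, 1500 cells/well, 5 hr pre-incubation, then compound 16 hr, 37 °C. Caspase-Glo 3/7 reagent, 1 hr RT, luminescence. Norm. to DMSO/10 uM staurosporine; Hill-fit AC50.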

A short description of experiment [6]: Cellular Toxicity (caspase-3) H-4-II-E (AID 663).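 Also: cells exposed to compound for 16 hr before readout.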 To be noted: H-4-II-E rat hepatoma, scaled: DMSO 0%, 100 µM tamoxifen 100%; at 92.2 µM (top of the series). The essentials: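 Rat hepatoma H-4-II-E cells (1500/well) plated 5 hr, then exposed to compound titrations for 16 hr at 37 °C. Caspase-Glo 3/7 luminescence read after 20 min at RT; data normalized to DMSO and 100 uM tamoxifen, AC50 from Hill fits.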

The nature of experiment [7]: Cellular Toxicity (caspase-3) N2a (AID 665).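 Also: compound exposure lasted 16 h at 37 °C before readout.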 The essentials:
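N2a cells, 1500/well, 5 h settle at 37 °C; cpd 16 h, 37 °C; Caspase-Glo 3/7, 1 h RT; luminescence. Norm: DMSO = 0, 10 uM staurosporine = 100%. AC50, Hill fit.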

The nature of experiment [8]: Cellular Toxicity (caspase-3) NIH 3T3 (AID 666).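 Also: caspase signal read after 16 h compound exposure.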 Also: potency is read from the fitted curve at half-maximal effect.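 As to caspase-3 activation: 0% = DMSO basal and 100% = 100 µM tamoxifen stimulation.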 Put shortly: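 Luminescence from aminoluciferin released by caspase-3/7 cleavage of a peptide substrate served as read-out. Mouse fibroblast NIH 3T3 cells were exposed to compounds over a concentration range for 16 hours, and AC50 values came from standard Hill modelling.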
The nature of experiment [9]: Cell Viability - LYMP2-001 (AID 921).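 Also: cells exposed to compound for 24 h at 37 °C; nearly all actives have a fitted effect of over 70% in size.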 Also: potency is read from the fitted curve at half-maximal effect. Put shortly:
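CellTiter-Glo luminescence (intracellular ATP) after 24 hr compound exposure at 37 C, 2500 lymphoblastoid cells/well in complete medium. AC50 fitted with standard Hill equation; tetraoctylammonium bromide positive control.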

Experiment [10] is described as follows: Confirmation and Secondary Assay for Modulators of Hemoglobin Beta Chain Splicing at IVS2 654 locus (AID 910).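 Also: HeLa cells stably carrying EGFP split by mutant beta-globin IVS2-654 intron; % of control where 0% means no effect.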 The essentials: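 HeLa cells stably expressing EGFP interrupted by β-globin IVS2-654 intron, seeded overnight in Opti-MEM/2% FCS, then treated 2 days at 37 °C. Restored splicing read as total peak GFP intensity per well by laser scanning cytometry (488 nm excitation, 500–520 nm emission); 500 nM antisense PNA as control.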

Experiment [11] can be described thus: Confirmation and Secondary Assay for Modulators of Hemoglobin Beta Chain Splicing at IVS2 705 locus (AID 930).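 Also: HeLa cells stably expressing the EGFP-705 splicing reporter; GFP fluorescence per well restored by corrected splicing of the IVS2-705 intron in EGFP; % of control where 0% means no effect.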 The essentials:
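HeLa IVS2-705 EGFP reporter cells, 500/well, compound 2 d at 37C; correct splicing yields fluorescent EGFP. Control: 500 nM antisense PNA. Read-out: total peak GFP intensity.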

Experiment [12] deals with Cytochrome P450 3A4 (Homo sapiens) (UniProt P08684). Nature of the experiment: qHTS Assay for Activators of Cytochrome P450 3A4 (AID 885). Also: nearly all actives have a fitted effect of over 65% in size. Put shortly: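 Quantitative HTS format: compounds preincubated with 20nM human CYP3A4 and Luciferin-PPXE substrate at KM, reaction started by NADPH regeneration, stopped after 60 min, luciferase luminescence read 20 min later.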
In experiment [13] the target is Cytochrome P450 2D6 (Homo sapiens) (UniProt P10635). Put plainly: qHTS Assay for Inhibitors and Substrates of Cytochrome P450 2D6 (AID 891). Also: potency is read from the fitted curve at half-maximal effect; nearly all actives have a fitted effect of over 60% in size. Put shortly:
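Human CYP2D6 (5 nM) with 30 uM Luciferin-ME EGE (at Km) in 100 mM KPO4, compound preincubated 10 min, then NADPH regeneration system for 60 min at room temperature. Luciferin read by luminescence; normalized to 1.43 uM quinidine.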

The target of experiment [14] is Guanine nucleotide-binding protein G(i) subunit alpha-1 (Homo sapiens) (UniProt P63096). Nature of the experiment: qHTS Assay for Inhibitors of RGS12 GoLoco Motif Activity (Green Fluorophore) (AID 879).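 Also: 0% = labeled peptide with Gαi1 and full inhibition = labeled peptide alone without protein; negative values mean loss of peptide binding seen as reduced polarization.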 Put shortly:
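Fluorescence polarization assay: 50 nM Gαi1 with 10 nM FITC-labeled RGS12 GoLoco peptide in 10 mM Tris pH 7.5, 150 mM NaCl, 0.1 mM GDP, 0.05% NP40, 10 min at room temperature with compound.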

For experiment [15], the target named is Cytochrome P450 3A4 (Homo sapiens) (UniProt P08684). Nature of the experiment: qHTS Assay for Inhibitors and Substrates of Cytochrome P450 3A4 (AID 884). Also: % is scaled to controls: 0 for no effect and ±100 for the full control effect; nearly all actives have a fitted effect of over 50% in size. Put shortly: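 20 nM human CYP3A4 with 25 uM Luciferin-PPXE (at KM) in 200 mM KPO4, preincubated 10 min with compound; NADPH regeneration started a 60 min RT reaction. Luciferin detected by luminescence, normalized to 57 uM ketoconazole as full inhibition.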

The nature of experiment [16]: qHTS Assay for Identification of Small Molecule Agonists for Hypoxia Response Element Signaling Pathway (AID 914; active = well fitted activation curve with a large enough effect in the signal ratio, with a control signal flat, not every such curve was filed as active; the % refers to the signal ratio; also: % of control where 0% means no effect). The settings on record: ME-180 (cervical carcinoma) HRE-bla reporter, beta-lactamase ratio, CoCl2, 17 h; stronger effect = higher value. The essentials:
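HRE-bla ME-180 assay for agonist-like enhancement of an EC50 CoCl2 stimulus: 17 h at 37 degrees Celsius, CCF4 for 2.5 h, ratiometric 460/530 nm signal converted to %Activity and fitted to AC50.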

Experiment [17] concerns the target Cytochrome P450 2C9 (Homo sapiens) (UniProt P11712). Put plainly: qHTS Assay for Inhibitors and Substrates of Cytochrome P450 2C9 (AID 883). Also: % is scaled to controls: 0 for no effect and ±100 for the full control effect; nearly all actives have a fitted effect of over 60% in size. The essentials: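 10nM CYP2C9 + 100uM Luciferin-H (=KM), 25mM KPO4; cpd 10 min 37C; NADPH regen, 60 min 37C; stop/detect with P450 Glo-Buffer 20 min; luminescence. Norm. to 57uM sulphaphenazole as full inhibition.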
A short description of experiment [18]: qHTS Assay for Identification of Small Molecule Antagonists for NFkB Signaling Pathway (AID 895; active = well fitted inhibition curve with a large enough effect in the signal ratio, with a control signal flat, not every such curve was filed as active; the % refers to the signal ratio; also: potency is read from the fitted curve at half-maximal effect). The essentials:
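ME-180 NFkB-bla cells (beta-lactamase under NFkB response element), plated overnight, treated with compound then 10 pM TNF alpha (about EC50) for 5 hrs at 37 C. LiveBLAzer FRET read at 460/530 nm emission, 405 nm excitation.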

A short description of experiment [19]: qHTS Assay for Identification of Small Molecule Agonists for Thrombopoietin (TPO) Signaling Pathway (AID 917). Also: % is scaled to controls: 0 for no effect and ±100 for the full control effect. The essentials:
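Activators of TPO signaling were sought in murine Ba/F3 cells transfected with the human receptor, using a luciferase gene driven by the Glycoprotein IIb promoter; 24-hr compound exposure at 37 C alongside 26 pM TPO, in IL-3-free medium.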

Several values for one entry are separate records, joined by “and”; a condition that tells them apart may be missing. Identical values can stand only once. Values without a mark were called inactive. Records with an inconclusive call do not appear. Activity calls are given as the source filed them. Unless noted, calls follow the shape of the dose curve; as a rule, active = well fitted curve in the direction sought with a large enough effect; inconclusive = small, poorly fitted or top-dose-only effect, or another doubt; inactive = no such curve, though single readings can be large; an effect the other way counts as inactive or inconclusive.

Cytochrome P450 2C9 (Homo sapiens), sequence (P11712 whole entry, looked up): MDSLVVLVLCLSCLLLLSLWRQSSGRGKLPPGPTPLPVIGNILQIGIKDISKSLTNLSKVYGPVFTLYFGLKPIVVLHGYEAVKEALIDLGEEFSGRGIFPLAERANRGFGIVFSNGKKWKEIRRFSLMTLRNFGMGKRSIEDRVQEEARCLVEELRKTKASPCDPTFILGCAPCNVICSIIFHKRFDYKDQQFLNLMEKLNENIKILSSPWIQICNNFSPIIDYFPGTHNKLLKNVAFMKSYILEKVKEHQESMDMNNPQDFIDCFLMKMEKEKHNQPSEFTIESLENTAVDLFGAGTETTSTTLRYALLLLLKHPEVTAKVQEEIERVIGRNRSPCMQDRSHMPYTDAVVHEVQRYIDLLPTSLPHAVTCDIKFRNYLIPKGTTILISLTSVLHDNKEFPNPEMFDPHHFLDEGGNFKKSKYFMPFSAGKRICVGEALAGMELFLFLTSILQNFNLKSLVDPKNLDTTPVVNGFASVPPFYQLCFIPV
Guanine nucleotide-binding protein G(i) subunit alpha-1 (Homo sapiens), sequence (P63096 whole entry, looked up): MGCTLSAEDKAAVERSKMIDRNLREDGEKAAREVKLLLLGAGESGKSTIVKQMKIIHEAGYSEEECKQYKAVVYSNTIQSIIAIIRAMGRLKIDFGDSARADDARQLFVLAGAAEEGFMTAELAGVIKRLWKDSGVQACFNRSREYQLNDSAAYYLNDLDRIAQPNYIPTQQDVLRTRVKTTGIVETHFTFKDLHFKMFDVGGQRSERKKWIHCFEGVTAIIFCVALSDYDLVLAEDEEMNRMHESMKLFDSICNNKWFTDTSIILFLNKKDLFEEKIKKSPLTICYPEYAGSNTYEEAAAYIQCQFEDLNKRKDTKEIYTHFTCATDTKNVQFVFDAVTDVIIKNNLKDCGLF
Cytochrome P450 3A4 (Homo sapiens), sequence (P08684 whole entry, looked up): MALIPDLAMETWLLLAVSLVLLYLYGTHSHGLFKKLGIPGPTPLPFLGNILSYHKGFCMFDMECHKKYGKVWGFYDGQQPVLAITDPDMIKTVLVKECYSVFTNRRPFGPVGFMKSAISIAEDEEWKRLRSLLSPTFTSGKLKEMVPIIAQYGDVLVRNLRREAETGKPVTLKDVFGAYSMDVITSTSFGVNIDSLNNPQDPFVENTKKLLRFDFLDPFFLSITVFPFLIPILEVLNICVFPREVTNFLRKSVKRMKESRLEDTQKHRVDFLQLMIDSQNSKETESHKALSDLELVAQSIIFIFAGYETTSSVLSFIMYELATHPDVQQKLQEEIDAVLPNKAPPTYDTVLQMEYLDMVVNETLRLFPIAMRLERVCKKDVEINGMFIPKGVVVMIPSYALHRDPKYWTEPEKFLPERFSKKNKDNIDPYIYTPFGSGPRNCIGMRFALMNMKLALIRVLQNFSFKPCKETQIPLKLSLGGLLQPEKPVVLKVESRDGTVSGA
Cytochrome P450 2D6 (Homo sapiens), sequence (P10635 whole entry, looked up): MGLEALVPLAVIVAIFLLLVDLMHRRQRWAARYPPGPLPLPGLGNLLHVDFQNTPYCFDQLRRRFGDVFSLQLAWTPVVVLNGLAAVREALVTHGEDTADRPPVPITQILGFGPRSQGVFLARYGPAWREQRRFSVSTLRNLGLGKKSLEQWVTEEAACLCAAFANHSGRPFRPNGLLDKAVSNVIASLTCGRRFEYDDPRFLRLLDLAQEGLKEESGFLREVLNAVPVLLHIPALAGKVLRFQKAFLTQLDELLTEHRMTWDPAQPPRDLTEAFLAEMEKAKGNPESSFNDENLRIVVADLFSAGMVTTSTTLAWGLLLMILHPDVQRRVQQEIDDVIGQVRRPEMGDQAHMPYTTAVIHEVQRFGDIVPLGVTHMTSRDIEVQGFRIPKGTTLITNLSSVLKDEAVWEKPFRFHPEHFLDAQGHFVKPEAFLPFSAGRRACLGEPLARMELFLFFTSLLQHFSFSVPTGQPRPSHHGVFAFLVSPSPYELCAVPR

As for `O=C(N[C@H](CO)[C@H](O)c1ccc([N+](=O)[O-])cc1)C(Cl)Cl`, the Potency entry in experiment [1], in experiment [2], in experiment [3], in [4], in [5] and in [8] was “inactive” throughout. In addition, the Potency entry in experiment [9] is “inactive”. The caspase-3 activation in experiment [6] was 0.675%. Moreover, in [7], the molecule was classed as inactive.
`Cc1cc(NS(=O)(=O)c2ccc(N)cc2)no1`: the Potency result in experiment [1], in [2], in experiment [3], in [4], in experiment [5] and in [8] was “inactive” in each case. In addition, the Potency result in experiment [10], in [9] and in experiment [11] was “inactive” each time. The caspase-3 activation in [6] was 0.0786%. In [7], the molecule was called inactive.
Regarding `COc1ccc2cc3[n+](cc2c1OC)CCc1cc2c(cc1-3)OCO2`, the Potency result in experiment [1], in [2], in experiment [3], in [4], in experiment [5] and in [8] was “inactive” in each case. Further, the Potency entry in experiment [10] and in experiment [11] was “inactive” each time. For the same molecule, the caspase-3 activation in experiment [6] is 0.864%. Also, the result in experiment [7] and in [12] was inactive. Further, the Potency in experiment [13] was 2.51 µM (active); in [9], 39.8 µM (active).
With `CC(=O)Oc1ccccc1C(=O)Nc1ncc([N+](=O)[O-])s1`, the Potency result in experiment [1], in experiment [2], in experiment [3], in [4] and in experiment [5] was “inactive” in each case. Further, in [6], the caspase-3 activation was -3.94%. Also, in [7], the call was inactive.
`Cc1ccc(S(=O)(=O)N[C@@H](Cc2ccccc2)C(=O)CCl)cc1`: in experiment [14], the molecule was called inactive.
As for `CCc1c2c(nc3ccc(OC(=O)N4CCC(N5CCCCC5)CC4)cc13)-c1cc3c(c(=O)n1C2)COC(=O)[C@]3(O)CC`, the call in experiment [15] was inactive.
For the molecule `N=C(N)c1ccc(OCCCCCOc2ccc(C(=N)N)cc2)cc1`, the Potency entry in experiment [1], in experiment [2], in experiment [3], in experiment [4], in experiment [5] and in [8] was “inactive” throughout. Moreover, the Potency result in [10] and in experiment [11] was “inactive” in each case. Besides, the caspase-3 activation in experiment [6] was 1.46%. Besides, the molecule was classed as inactive in experiment [7]. Besides, the activation in experiment [16] was 3.68%.
For the molecule `CCOC(=O)c1ccc(OC(=O)CCCCCN=C(N)N)cc1`, the molecule was called inactive in [17]. Besides, the Potency in experiment [13] was 0.316 µM (active).
On to `Cc1ncc([N+](=O)[O-])n1CCO`, for which the Potency entry in [1], in experiment [2], in experiment [3], in experiment [4], in experiment [5] and in experiment [8] was “inactive” in each case. The Potency result in experiment [10], in experiment [9] and in experiment [11] was “inactive” each time. Besides, the caspase-3 activation in experiment [6] was 0.0502%. For the same molecule, the result in experiment [7] and in experiment [15] was inactive.
As for `CN(C)c1ccc(C(=C2C=CC(=[N+](C)C)C=C2)c2ccc(N(C)C)cc2)cc1`, the Potency in experiment [1] is 3.16 µM (active); in [2], 15.8 µM (active); in experiment [3] it was 6.31 µM (active); in experiment [4], 31.6 µM (active); in experiment [5] it was 10 µM (active); in experiment [8], 31.6 µM (active). Besides, the Potency in experiment [9] was 1.26 µM (active). Besides, the caspase-3 activation in [6] is 85.6% (active). For the same molecule, the molecule was classed as inactive in experiment [12]. Besides, the Potency result in experiment [10] and in experiment [11] was “inactive” throughout.
Take `OCc1ccc(-c2nn(Cc3ccccc3)c3ccccc23)o1`: the molecule was called inactive in [14], in [12] and in experiment [19]. Further, the Potency in experiment [18] was 8.91 µM (active).
Consider `CC(=O)[C@H]1CC[C@H]2[C@@H]3CCC4=CC(=O)CC[C@]4(C)[C@H]3CC[C@]12C`, for which the Potency entry in experiment [1], in [2], in [3], in experiment [4], in experiment [5] and in [8] was “inactive” in each case. The Potency result in [9] is “inactive”. In experiment [6], the caspase-3 activation is 12.7% and 23%. Also, the outcome in experiment [7], in experiment [14] and in experiment [15] was inactive.
`O=S(=O)(O)CCS`: the molecule was called inactive in [15]. Besides, the Potency entry in experiment [10] and in [11] was “inactive” each time.
Take `NS(=O)(=O)c1cc2c(cc1Cl)NC(C(Cl)Cl)NS2(=O)=O` (stereo not given): in [15], the outcome was inactive. Further, the Potency entry in experiment [10] and in experiment [11] was “inactive” throughout.
In the case of `Cc1ccnc2c1NC(=O)c1cccnc1N2C1CC1`, the Potency entry in experiment [1], in experiment [2], in experiment [3], in [4], in [5] and in experiment [8] was “inactive” in each case. In experiment [9], the Potency entry was “inactive”. Besides, the caspase-3 activation in experiment [6] is 0.892%. Further, the result in experiment [7] and in experiment [15] was inactive.
With `Cc1noc(NS(=O)(=O)c2ccc(N)cc2)c1C`, the Potency result in [1], in experiment [2], in [3], in [4], in [5] and in experiment [8] was “inactive” in each case. Moreover, the Potency result in [10], in [9] and in experiment [11] was “inactive” throughout. Moreover, the caspase-3 activation in experiment [6] was 0.00688%. The molecule was classed as inactive in experiment [7], in experiment [17] and in experiment [15]. Moreover, the activation in [16] was -20.7% and -0.198%.
On to `N[C@@H](Cc1ccc(O)c(O)c1)C(=O)O`, for which the call in experiment [14] and in experiment [19] was inactive. In addition, the Potency entry in experiment [18] is “inactive”.
In the case of `CCn1cc(C(=O)O)c(=O)c2cc(F)c(N3CCNCC3)nc21`, the result in experiment [17] and in experiment [15] was inactive. The Potency result in experiment [10] and in [11] was “inactive” each time.
